Where “and” joins values, the source holds several entries; their conditions need not be identical. Equal entries are not always repeated. About 2,000 (36%) of roughly 5,500 compounds were called active. Inconclusive results (about 18%) are left out. Cut-off read from the data, not from the text of the source: active = normalized growth mostly below about 0.91 (no sharp cut-off); inconclusive = no clear call, values can overlap the other calls; inactive = mostly above about 0.92. Some of the results follow.
Test: chemical genetic growth profiling, strain panel (AID 1159580);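 note: tested at 20 µM; growth read once vehicle control cultures reached saturation at 30 °C; 1 = growth at the plate median or of vehicle wells; lower values mean less growth of the strain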
Conditions: S. cerevisiae deletion strains, growth OD

Measured: normalized growth

COc1ccc2c(c1)O[C@H]1c3ccc(OC)cc3OC[C@@H]21
inactive: locus YAL021C, strain ccr4, stronger effect = lower value 1.03 | locus YAL026C, strain drs2, stronger effect = lower value 1.02 | locus YAL030W, strain snc1, stronger effect = lower value 1.02 | locus YBL061C, strain skt5, stronger effect = lower value 1.02 | locus YBR009C, strain hhf1, stronger effect = lower value 1 | locus YBR021W, strain FUR4, stronger effect = lower value 0.961 | locus YBR023C, strain chs3, stronger effect = lower value 1.02 | locus YBR171W, strain sec66, stronger effect = lower value 1.03 | locus YBR229C, strain ROT2, stronger effect = lower value 0.975 | locus YBR231C, strain swc5, stronger effect = lower value 1.01 | locus YBR279W, strain paf1, stronger effect = lower value 1.02 | locus YCL011C, strain gbp2, stronger effect = lower value 1.02 | locus YCL016C, strain dcc1, stronger effect = lower value 1.03 | locus YCL029C, strain bik1, stronger effect = lower value 0.99 | locus YCL069W, strain vba3, stronger effect = lower value 1.03 | locus YCR088W, strain abp1, stronger effect = lower value 1.02 | locus YDL005C, strain med2, stronger effect = lower value 1.02 | locus YDL035C, strain GPR1, stronger effect = lower value 0.945 | locus YDL040C, strain nat1, stronger effect = lower value 1.01 | locus YDL074C, strain BRE1, stronger effect = lower value 0.911 | locus YDL101C, strain DUN1, stronger effect = lower value 0.984 | locus YDL185W, strain tfp1, stronger effect = lower value 0.98 | locus YDR001C, strain nth1, stronger effect = lower value 1.01 | locus YDR069C, strain doa4, stronger effect = lower value 1.01 | locus YDR137W, strain rgp1, stronger effect = lower value 1.06 | locus YDR150W, strain NUM1, stronger effect = lower value 0.986 | locus YDR159W, strain sac3, stronger effect = lower value 1.05 | locus YDR162C, strain NBP2, stronger effect = lower value 0.937 | locus YDR195W, strain ref2 0.976 | locus YDR297W, strain sur2, stronger effect = lower value 1.03 | locus YDR334W, strain swr1, stronger effect = lower value 1.02 | locus YDR335W, strain msn5, stronger effect = lower value 1.03 | locus YDR388W, stronger effect = lower value 0.956 | locus YDR392W, strain spt3, stronger effect = lower value 1.03 | locus YEL003W, strain gim4, stronger effect = lower value 1.02 | locus YEL037C, strain rad23, stronger effect = lower value 1.02 | locus YEL061C, strain CIN8 (second series), stronger effect = lower value 1.02 | locus YEL061C, strain CIN8, stronger effect = lower value 0.985 | locus YER015W, strain faa2, stronger effect = lower value 1.03 | locus YER016W, strain bim1, stronger effect = lower value 1.02 | locus YER110C, stronger effect = lower value 0.924 | locus YER111C, strain swi4, stronger effect = lower value 1.02 | locus YER155C, strain BEM2 (second series), stronger effect = lower value 1.04 | locus YER167W, strain BCK2, stronger effect = lower value 0.989 | locus YFR010W, strain ubp6, stronger effect = lower value 1.01 | locus YGL167C, strain pmr1, stronger effect = lower value 1.02 | locus YGL173C, strain kem1, stronger effect = lower value 1.02 | locus YGL227W, strain vid30, stronger effect = lower value 1.02 | locus YGL240W, strain doc1, stronger effect = lower value 1.03 | locus YGL253W, strain hxk2, stronger effect = lower value 1.02 | locus YGR078C, strain PAC10, stronger effect = lower value 0.928 | locus YHR013C, strain ard1, stronger effect = lower value 1.05 | locus YHR027C, strain rpn1, stronger effect = lower value 1.02 | locus YHR030C, strain SLT2, stronger effect = lower value 0.977 | locus YHR079C, strain IRE1 (second series), stronger effect = lower value 0.95 | locus YHR079C, strain IRE1, stronger effect = lower value 0.964 | locus YHR094C, strain hxt1, stronger effect = lower value 0.968 | locus YHR129C, strain ARP1, stronger effect = lower value 1 | locus YHR142W, strain chs7, stronger effect = lower value 1.02 | locus YHR200W, strain rpn10, stronger effect = lower value 0.944 | locus YIL066C, strain RNR3, stronger effect = lower value 0.977 | locus YIL073C, strain SPO22, stronger effect = lower value 0.961 | locus YIL125W, strain kgd1, stronger effect = lower value 0.973 | locus YJL092W, strain hpr5, stronger effect = lower value 1.02 | locus YJL095W, strain BCK1 (second series), stronger effect = lower value 1.01 | locus YJL115W, strain asf1, stronger effect = lower value 1.03 | locus YJL129C, strain trk1, stronger effect = lower value 1.05 | locus YJL134W, strain LCB3, stronger effect = lower value 0.992 | locus YJL154C, strain vps35, stronger effect = lower value 1.02 | locus YJL164C, strain tpk1, stronger effect = lower value 1.02 | locus YJL166W, strain qcr8, stronger effect = lower value 1.02 | locus YJL168C, strain set2, stronger effect = lower value 0.955 | locus YJL187C, strain SWE1 (second series), stronger effect = lower value 0.96 | locus YJL187C, strain SWE1, stronger effect = lower value 1.02 | locus YJR066W, strain TOR1, stronger effect = lower value 0.927
0.684 (active) and 0.982 (inactive): locus YJL095W, strain BCK1, stronger effect = lower value
active: locus YDL192W, strain arf1, stronger effect = lower value 0.897 | locus YDR101C, strain arx1, stronger effect = lower value 0.911 | locus YDR318W, strain mcm21, stronger effect = lower value 0.87 | locus YDR502C, strain sam2, stronger effect = lower value 0.876 | locus YGL078C, strain dbp3, stronger effect = lower value 0.897 | locus YGL086W, strain mad1, stronger effect = lower value 0.882 | locus YGL248W, strain PDE1, stronger effect = lower value 0.863 | locus YGR135W, strain pre9, stronger effect = lower value 0.84 | locus YGR252W, strain gcn5, stronger effect = lower value 0.669 | locus YIR030C, strain dcg1, stronger effect = lower value 0.927
